The list is not random: actives were taken first. Their share in the collection is about 2.4%.
POLB inh: blocks human DNA polymerase beta activity | P06746 | Pol beta primer extension/strand displacement, fluorescence kinetic | Potency, µM (doses to about 114 µM), without a hit: top-dose activity change, negative = inhibition, usual class: inhibitors | actives 1.3% (n = 340,000); note: % is set by controls: 0 for no effect and ±100 for the full control effect
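Kinetic readout of DNA synthesis with strand displacement by Pol beta. Compound and 10 nM enzyme sit 15 min at room temperature; 50 nM substrate starts the reaction, read immediately and at 10 min.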
Tb PGK inh: inhibitors of T. brucei phosphoglycerate kinase; P07378; PGK/GAPDH coupled, Kinase-Glo luminescence, 60 min; Potency, µM (highest dose often 57.5 µM), for inactives: at the top dose activity change, negative = inhibition, usual class: inhibitors; actives 0.043% (n = 380,000); note: % is set by controls: 0 for no effect and ±100 for the full control effect; nearly all actives have a fitted effect of over 60% in size
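Recombinant glycosomal PGK reaction used 1,3-bisphosphoglycerate generated in-well by GAPDH (100nM final) in 100mM TEA pH 7.6, 5mM MgCl2, 0.01% Tween-20. After 60 minutes at room temperature, ATP was read by Kinase-Glo Plus luminescence end-point.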
POLK inh: DNA polymerase kappa (human) inhibition; purified Pol kappa, fluorescent DNA synthesis assay, 10 min; Potency, µM (series often up to 107 µM), for the others: at the highest dose activity, negative = inhibition, usual class: inhibitors; actives 0.53% (n = 400,000); AID 588579; note: % is set by controls: 0 for no effect and ±100 for the full control effect
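Enzyme at 10 nM met test compounds for 15 min at room temperature. Substrate addition (50 nM final) began the reaction, which was monitored by fluorescence at 0 and 10 min.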
FEN1 inh: human FEN1 inhibition; Potency, µM (series often up to 114 µM), for inactives: top-dose activity change, negative = inhibition, usual class: inhibitors; Recombinant FEN1 flap cleavage, fluorescence, 15 min; AID 588795; actives 0.35% (n = 390,000); P39748; note: % is set by controls: 0 for no effect and ±100 for the full control effect; nearly all actives have a fitted effect of over 65% in size
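With each library titrated from low to high concentration, compounds met 10 nM FEN1 for 15 min at room temperature before 50 nM substrate was added; readings at 0 and 15 min fed four-parameter Hill curve fits.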
Pol eta inh: DNA polymerase eta (human) inhibition; Q9Y253; actives 1.2% (n = 390,000); recombinant Pol eta, fluorescent DNA replication assay; Potency, µM (titrated, usually from 114 µM), inactives show at the highest dose activity change, negative = inhibition, actives largely listed as inhibitors; note: % is set by controls: 0 for no effect and ±100 for the full control effect
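Fluorescent replication assay: 50 nM final substrate added after a 15 min room-temperature compound preincubation with 10 nM enzyme. Signal taken at 0 min and again at 10 min.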
Pol iota inh: inhibitors of human DNA polymerase iota; Q9UNA4; Pol iota fluorescent replication assay, 10 min; Potency, µM (highest dose often 115 µM), inactives show at the highest dose activity, negative = inhibition, actives largely listed as inhibitors; actives 1% (n = 390,000); AID 588590
Target sequence (Q9UNA4 whole entry, looked up): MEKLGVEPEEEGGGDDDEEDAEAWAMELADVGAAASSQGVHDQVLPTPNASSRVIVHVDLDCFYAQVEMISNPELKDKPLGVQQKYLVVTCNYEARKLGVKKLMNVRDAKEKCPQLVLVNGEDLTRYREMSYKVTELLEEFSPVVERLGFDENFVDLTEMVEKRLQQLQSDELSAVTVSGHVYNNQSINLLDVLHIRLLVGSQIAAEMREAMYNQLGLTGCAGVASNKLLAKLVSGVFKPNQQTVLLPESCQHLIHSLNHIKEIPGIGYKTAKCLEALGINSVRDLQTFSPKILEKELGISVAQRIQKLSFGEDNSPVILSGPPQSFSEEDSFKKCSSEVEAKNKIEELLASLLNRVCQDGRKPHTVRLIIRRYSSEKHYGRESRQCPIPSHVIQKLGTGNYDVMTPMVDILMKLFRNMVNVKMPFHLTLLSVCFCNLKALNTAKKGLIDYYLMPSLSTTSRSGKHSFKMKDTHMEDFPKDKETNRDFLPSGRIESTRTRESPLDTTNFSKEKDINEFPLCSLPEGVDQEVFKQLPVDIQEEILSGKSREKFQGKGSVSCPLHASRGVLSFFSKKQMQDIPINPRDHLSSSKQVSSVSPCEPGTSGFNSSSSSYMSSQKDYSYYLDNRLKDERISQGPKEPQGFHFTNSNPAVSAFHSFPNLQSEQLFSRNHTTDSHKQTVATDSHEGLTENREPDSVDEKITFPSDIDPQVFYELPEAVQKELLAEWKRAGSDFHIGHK
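Pol iota at 10 nM preincubated 15 min with compounds at room temperature; reaction started with fluorescent substrate, 50 nM final. Fluorescence read kinetically at 0 and 10 min; buffer-only wells as negative control.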
* marks the source's active call; other numbers are inactive results; i = inactive; ? = inconclusive; . = no result given; ! = a repeat was not active; [ ] = another dose, or the depositor's remark. Calls come from the whole dose curve; as a rule, active = well fitted curve in the direction sought with a large enough effect; inconclusive = small, poorly fitted or top-dose-only effect, or another doubt; inactive = no such curve, though single readings can be large; an effect the other way counts as inactive or inconclusive. Potency is the fitted concentration of half-maximal effect.

SMILES | POLB inh | Tb PGK inh | POLK inh | FEN1 inh | Pol eta inh | Pol iota inh
CCC1=NN2C(=N)/C(=C\c3cccn3-c3ccc(Br)cc3)C(=O)N=C2S1 | -13.2% | i | -11.0% | 15.8µM* | -5.0% | ?
Cc1c(N)cc(S(=O)(=O)O)cc1NC(=O)c1cccc([N+](=O)[O-])c1 | . | -8.5% | -21.7% | 5.9% | 28.2µM* | ?
Cc1cc(/C=C2/C(=O)NN(c3ccccc3)C2=O)c(C)n1-c1cccc(O)c1 | ? | -7.5% | -32.7% | 8.3% | ? | 56.2µM*
CCCCCCCCN1[C@@H](CC(=O)O)c2ccc(/C=C/C(=O)O)cc2S1(=O)=O | . | . | ? | 16.2% | . | -7.4%
COc1cc(C(=O)Nc2ccc3oc(-c4ccccc4)nc3c2)cc(OC)c1OC | -21.4% | -10.9% | -6.5% | -0.5% | -13.7% | 10.8%
CCOC(=O)C1Nc2ccc(C(F)(F)F)cc2C2c3ccccc3CC12 (stereo unspecified) | . | i | 5.7% | 3.2% | -12.7% | 30.0%
COc1ccc(-n2ccnc(NCCc3ccc(S(N)(=O)=O)cc3)c2=O)cc1 | 18.0% | 0.5% | 27.2% | -0.9% | -10.3% | 6.2%
CC(=O)Nc1ccc(/C=C2\C=Cc3ccccc32)cc1 | . | . | -3.8% | 0.2% | . | -1.1%
O=C(N/N=C/c1ccoc1)c1cc(Br)ccc1O | 20µM* | -15.0% | ? | -4.9% | ? | 89.1µM*
Cc1ccc(C(=O)N/N=C/c2ccoc2)cc1C | 25.1µM* | -1.1% | 2.7% | 8.7% | ? | 3.0%
CCN1/C(=C/C=C/c2sc3ccccc3[n+]2CC)Sc2ccccc21 | . | ? | 11.2µM*! | 2.6% | 39.8µM* | ?
COC(=O)c1ccc(NC(=O)CC2C(=O)N(c3cccc(OC)c3)C(=O)N2Cc2ccco2)cc1 (stereo unspecified) | 3.0% | -1.8% | -18.1% | -9.6% | -15.4% | 38.3%
O=C(Nc1ccc2c(c1)OCO2)c1cc2ncc(Br)cn2n1 | 28.2µM* | -15.5% | -41.1% | -15.1% | 3.55µM* | ?
Cc1ccc(-c2c(C)n3c4c(=O)n(C)c(=O)n(C)c4nc3n2CCCO)cc1 | -10.2% | -8.1% | 2.7% | -11.0% | -15.5% | 17.7%
COc1cccc(-c2nc(SCc3ccc(C)cc3)n3[nH]c(=O)cc3n2)c1 | ? | -6.5% | -15.8% | -5.5% | -7.7% | 89.1µM*
CCOC(=O)c1c(NC(=O)/C=C/C(=O)O)sc(C)c1-c1ccc(Cl)cc1 | -17.8% | -17.5% | 2.2% | 13.6% | 79.4µM* | ?
N#Cc1ccc2c(c1)C[C@]1(c3ccsc3)Oc3c(c(=O)oc4ccc(F)cc34)C2O1 | 11.2µM* | . | . | . | . | .
O=C(O)/C=C/C(=O)Nc1cccc2cccnc12 | 10.3% | -6.8% | 0.7% | -5.0% | -13.4% | -3.9%
Cc1cccc(N2CCN(C(=O)CN3C(=O)COc4ccc(S(=O)(=O)N5CCCCCC5)cc43)CC2)c1C | -5.9% | -2.4% | 0.6% | -5.6% | -18.0% | 20.0%
CC1=CC(C)(C)NC(=S)N1c1ccccc1C | 0.4% | -0.5% | -9.7% | -5.3% | -16.2% | 55.2%
COc1ccc(Nc2cc(C)nc(N3CCOCC3)n2)cc1 | 24.0% | -2.8% | -10.3% | -1.6% | 3.9% | 31.6µM*
Cc1cccc(NC(=O)CSc2ccc(-c3ccco3)nn2)c1C | ? | -2.1% | ? | -1.2% | 5.4% | 12.6µM*
CN1CCc2cc3c(c4c2[C@H]1[C@H](O)c1ccccc1-4)OCO3 | 44.7µM* | -9.2% | ? | 39.8µM* | -23.7% | ?
COc1ccccc1CNc1ncnc2ccc(-c3ccccc3OC)cc12 | . | . | 7.7%[60.1 µM] | . | . | .
Cc1ccc(OCC(=O)N(Cc2ccco2)Cc2ccco2)cc1C | 0.1% | -3.7% | 0.0% | -20.9% | -21.2% | 24.3%
SMILES | POLB inh | Tb PGK inh | POLK inh | FEN1 inh | Pol eta inh | Pol iota inh
COc1cc(OC)c(OC)cc1/C=c1\[nH]c(=O)/c(=C/c2cc(OC)c(OC)cc2OC)[nH]c1=O | . | . | 12.4% | -4.6% | . | 11.0%
O=C1S/C(=C\c2cccs2)C(=O)N1c1ccc(O)cc1 | ? | . | -10.3% | -2.3% | -20.9% | 1.3%
O=C(CNC(=O)C12CC3CC(CC(C3)C1)C2)N/N=C\c1ccco1 | 11.3% | -3.0% | -10.5% | 5.1% | -2.9% | 16.2%
O=C(NCCO)Nc1ccc2nc(-c3ccco3)c(-c3ccco3)nc2c1 | 4.47µM* | . | . | . | . | .
CC1=C(C(=O)Nc2ccccc2)C(c2cccnc2)n2nc(SCc3ccccc3Cl)nc2N1 (stereo unspecified) | -23.9% | -8.3% | -3.2% | 10.2% | 6.7% | -13.7%
COc1cccc(C2CC(c3ccc(NS(C)(=O)=O)cc3)=NN2C(=O)c2ccccc2)c1OC (stereo unspecified) | -7.5% | 0.1% | -22.4% | -12.4% | ? | 89.1µM*
CC(C)(C)c1ccc(C(=O)C[n+]2ccccc2Cl)cc1 | . | . | -28.6% | -12.7% | . | -26.2%
O=S(=O)(Nc1cc(Sc2ncn[nH]2)c(O)c2ccccc12)c1ccccc1 | ? | -11.4% | -19.5% | 20µM* | 22.4µM* | 1.12µM*
O=C1CSC(=S)N1/N=C/c1cc(Br)ccc1O | -1.2% | . | . | . | . | .
Cc1c(C(=O)O)sc2nc(/C=C/c3cccc(O)c3)[nH]c(=O)c12 | -1.8% | ? | -13.3% | ? | 35.5µM* | ?
Cc1cc(SCC(=O)N/N=C/c2ccc(O)c(O)c2)c(C)cc1Br | 15.8µM* | -5.4% | -21.3% | -22.4% | -21.2% | ?
CS(=O)(=O)N1Cc2ccccc2CC1C(=O)OCC(=O)Nc1ccc2ccccc2c1 (stereo unspecified) | 3.16µM* | -3.8% | ? | -8.9% | ? | ?
CCc1ccccc1NS(=O)(=O)c1ccc2[nH]cc(C(=O)N3CCCCC3)c(=O)c2c1 | 22.4µM* | -6.6% | -9.6% | -0.1% | 8.8% | ?
O=C(N/N=C/c1ccc(OC(=O)c2ccccc2)cc1)c1cccnc1 | 50.1µM* | ? | -33.3% | -27.6% | ? | ?
O=C(O)c1ccc(/C=C2\SC(=S)N(NC(=O)c3ccccc3)C2=O)cc1 | ? | -7.4% | ? | -3.1% | -14.9% | ?
